# Test system: UCD52 (cells of a triple-negative basal-like breast cancer xenograft)
# Test: cell viability of combination (% of vehicle); higher = less cytotoxic
# Conditions: 1 µM; 72 h; partner dose: 10 nM
# Protocol: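 PDX cells were treated for 72 h with each drug at 1 µM plus carfilzomib (10 nM; 100 nM for WHIM2). Luciferase viability is expressed as percent of vehicle.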
row,SMILES,cell viability of combination
1,CCOC(=O)c1c(CSc2ccccc2)n(C)c2cc(Br)c(O)c(CN(C)C)c12.Cl [Arbidol HCl] + CC(C)C[C@H](NC(=O)[C@H](CCc1ccccc1)NC(=O)CN1CCOCC1)C(=O)N[C@@H](Cc1ccccc1)C(=O)N[C@@H](CC(C)C)C(=O)[C@@]1(C)CO1 [Carfilzomib],58.5
2,CC1=CC(=O)c2ccccc2C1=O [Menadione] + CC(C)C[C@H](NC(=O)[C@H](CCc1ccccc1)NC(=O)CN1CCOCC1)C(=O)N[C@@H](Cc1ccccc1)C(=O)N[C@@H](CC(C)C)C(=O)[C@@]1(C)CO1 [Carfilzomib],62
3,COc1cccc2c1C(=O)c1c(O)c3c(c(O)c1C2=O)CC(O)(C(=O)CO)CC3OC1CC(N)C(O)C(C)O1 (stereo unspecified) [Doxorubicin] + CC(C)C[C@H](NC(=O)[C@H](CCc1ccccc1)NC(=O)CN1CCOCC1)C(=O)N[C@@H](Cc1ccccc1)C(=O)N[C@@H](CC(C)C)C(=O)[C@@]1(C)CO1 [Carfilzomib],28.3
4,CCC(=C(c1ccccc1)c1ccc(OCCN(C)C)cc1)c1ccccc1.O=C(O)CC(O)(CC(=O)O)C(=O)O [Tamoxifen Citrate] + CC(C)C[C@H](NC(=O)[C@H](CCc1ccccc1)NC(=O)CN1CCOCC1)C(=O)N[C@@H](Cc1ccccc1)C(=O)N[C@@H](CC(C)C)C(=O)[C@@]1(C)CO1 [Carfilzomib],71.2
5,C#Cc1cccc(Nc2ncnc3cc(OCCOC)c(OCCOC)cc23)c1.Cl [Erlotinib Hydrochloride] + CC(C)C[C@H](NC(=O)[C@H](CCc1ccccc1)NC(=O)CN1CCOCC1)C(=O)N[C@@H](Cc1ccccc1)C(=O)N[C@@H](CC(C)C)C(=O)[C@@]1(C)CO1 [Carfilzomib],57.4
6,Cc1nc(NC(=O)N2CCCC2C(N)=O)sc1-c1ccnc(C(C)(C)C(F)(F)F)c1 (stereo unspecified) + CC(C)C[C@H](NC(=O)[C@H](CCc1ccccc1)NC(=O)CN1CCOCC1)C(=O)N[C@@H](Cc1ccccc1)C(=O)N[C@@H](CC(C)C)C(=O)[C@@]1(C)CO1 [Carfilzomib],42.3
7,COC(=O)NC(C(=O)N1CCCC1c1ncc(-c2ccc(-c3ccc(-c4cnc(C5CCCN5C(=O)C(NC(=O)OC)C(C)C)[nH]4)cc3)cc2)[nH]1)C(C)C (stereo unspecified) + CC(C)C[C@H](NC(=O)[C@H](CCc1ccccc1)NC(=O)CN1CCOCC1)C(=O)N[C@@H](Cc1ccccc1)C(=O)N[C@@H](CC(C)C)C(=O)[C@@]1(C)CO1 [Carfilzomib],60.4
8,CSc1ccc2c(c1)N(CCC1CCCCN1C)c1ccccc1S2.Cl (stereo unspecified) [Thioridazine HCl] + CC(C)C[C@H](NC(=O)[C@H](CCc1ccccc1)NC(=O)CN1CCOCC1)C(=O)N[C@@H](Cc1ccccc1)C(=O)N[C@@H](CC(C)C)C(=O)[C@@]1(C)CO1 [Carfilzomib],64.4
9,COC(=O)C1=C(C)NC(C)=C(C(=O)OC2CCCN(Cc3ccccc3)C2)C1c1cccc([N+](=O)[O-])c1.Cl (stereo unspecified) [Benidipine HCl] + CC(C)C[C@H](NC(=O)[C@H](CCc1ccccc1)NC(=O)CN1CCOCC1)C(=O)N[C@@H](Cc1ccccc1)C(=O)N[C@@H](CC(C)C)C(=O)[C@@]1(C)CO1 [Carfilzomib],57.7
10,CC(CCC(=O)O)C1CCC2C3CCC4CC(O)CCC4(C)C3CCC12C (stereo unspecified) [Lithocholic Acid] + CC(C)C[C@H](NC(=O)[C@H](CCc1ccccc1)NC(=O)CN1CCOCC1)C(=O)N[C@@H](Cc1ccccc1)C(=O)N[C@@H](CC(C)C)C(=O)[C@@]1(C)CO1 [Carfilzomib],60.5
11,CN(C)CCOc1ccc(C(=C(CCCl)c2ccccc2)c2ccccc2)cc1.O=C(O)CC(O)(CC(=O)O)C(=O)O [Toremifene Citrate] + CC(C)C[C@H](NC(=O)[C@H](CCc1ccccc1)NC(=O)CN1CCOCC1)C(=O)N[C@@H](Cc1ccccc1)C(=O)N[C@@H](CC(C)C)C(=O)[C@@]1(C)CO1 [Carfilzomib],70.2
12,COc1ccc(CN2CCN(C(c3ccc(F)cc3)c3ccc(F)cc3)CC2)c(OC)c1OC.Cl.Cl [Lomerizine HCl] + CC(C)C[C@H](NC(=O)[C@H](CCc1ccccc1)NC(=O)CN1CCOCC1)C(=O)N[C@@H](Cc1ccccc1)C(=O)N[C@@H](CC(C)C)C(=O)[C@@]1(C)CO1 [Carfilzomib],57.7
13,COc1cc2nccc(Oc3ccc(NC(=O)Nc4cc(C)on4)c(Cl)c3)c2cc1OC [Tivozanib (AV-951)] + CC(C)C[C@H](NC(=O)[C@H](CCc1ccccc1)NC(=O)CN1CCOCC1)C(=O)N[C@@H](Cc1ccccc1)C(=O)N[C@@H](CC(C)C)C(=O)[C@@]1(C)CO1 [Carfilzomib],48.9
14,C=C1C(=CC=C2CCCC3(C)C2CCC3C(C)CCCC(C)(C)O)CC(O)CC1O (stereo unspecified) [Calcitriol] + CC(C)C[C@H](NC(=O)[C@H](CCc1ccccc1)NC(=O)CN1CCOCC1)C(=O)N[C@@H](Cc1ccccc1)C(=O)N[C@@H](CC(C)C)C(=O)[C@@]1(C)CO1 [Carfilzomib],38.4
15,C1=C\COCc2cc(ccc2OCCN2CCCC2)Nc2nccc(n2)-c2cccc(c2)COC/1 [Pacritinib] + CC(C)C[C@H](NC(=O)[C@H](CCc1ccccc1)NC(=O)CN1CCOCC1)C(=O)N[C@@H](Cc1ccccc1)C(=O)N[C@@H](CC(C)C)C(=O)[C@@]1(C)CO1 [Carfilzomib],57.9
16,Clc1ccc(C(Cn2ccnc2)OCc2ccsc2Cl)c(Cl)c1 (stereo unspecified) [Tioconazole] + CC(C)C[C@H](NC(=O)[C@H](CCc1ccccc1)NC(=O)CN1CCOCC1)C(=O)N[C@@H](Cc1ccccc1)C(=O)N[C@@H](CC(C)C)C(=O)[C@@]1(C)CO1 [Carfilzomib],62.5
